Data: PMC7862700, “An all-to-all approach to the identification of sequence-specific readers for epigenetic DNA modifications on cytosine”

Experiments:
Test in all cases: DAPPL (digital affinity profiling via proximity ligation, sequencing); 10 mM Tris-HCl pH 7.5, 50 mM NaCl, 1 mM DTT, 4% glycerol, room temperature, 30 min; GST-TFs on glutathione beads, 16-mer random dsDNA library, 0.1% formaldehyde crosslink after washing; high values mean tight binding
FEV = target: T1, FEV (Homo sapiens, UniProt Q99581 1-238); settings: protein: recombinant; tags: N-terminal GST; dsDNA, one strand shown
T1 sequence: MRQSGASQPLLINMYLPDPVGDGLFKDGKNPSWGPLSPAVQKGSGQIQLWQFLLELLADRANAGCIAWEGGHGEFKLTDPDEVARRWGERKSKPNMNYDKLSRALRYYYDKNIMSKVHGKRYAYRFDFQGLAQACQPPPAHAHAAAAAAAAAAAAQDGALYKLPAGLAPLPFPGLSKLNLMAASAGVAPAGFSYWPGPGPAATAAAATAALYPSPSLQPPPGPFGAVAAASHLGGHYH
In short: (§1)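 Sequencing on an Illumina NextSeq500 followed washing, crosslinking with 0.1% formaldehyde, proximity ligation (BsaI/T4 ligase, 1 h, 37 °C) and PCR amplification of pools that had been incubated for 30 min at room temperature with 200 nmole of a random double-stranded 16-mer DNA library in Tris/NaCl/DTT/glycerol buffer. Each pool held DNA-barcoded human transcription factors, expressed in yeast as GST fusions and captured on glutathione beads, plus a tag-only sample. Binding signal is a hexamer's read frequency for a factor divided by its frequency in the tag-only sample.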

ETV5 = ETV5 (Homo sapiens, UniProt P41161 1-510); settings: protein: recombinant; tags: N-terminal GST; dsDNA, one strand shown
In short: as §1

HSF1 = HSF1 (Homo sapiens, UniProt Q00613 1-529); settings: protein: recombinant; tags: N-terminal GST; chain copies: 3; dsDNA, one strand shown
In short: as §1

SPIC = target: T2, SPIC (Homo sapiens, UniProt Q8N5J4 1-248); settings: protein: recombinant; tags: N-terminal GST; dsDNA, one strand shown
T2 sequence: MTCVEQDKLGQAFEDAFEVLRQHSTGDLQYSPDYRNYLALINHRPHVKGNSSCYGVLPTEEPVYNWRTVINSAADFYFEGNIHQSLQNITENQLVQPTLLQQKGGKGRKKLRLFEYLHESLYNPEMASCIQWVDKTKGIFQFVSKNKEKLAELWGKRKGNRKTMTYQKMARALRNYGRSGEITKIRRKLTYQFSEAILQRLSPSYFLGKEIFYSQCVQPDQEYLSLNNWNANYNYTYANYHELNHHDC
In short: as §1

ELF4 = ELF4 (Homo sapiens, UniProt Q99607 1-663); settings: protein: recombinant; tags: N-terminal GST; dsDNA, one strand shown
In short: as §1

ELK4 = target: T3, ELK4 (Homo sapiens, UniProt P28324-2 1-405); settings: protein: recombinant; tags: N-terminal GST; dsDNA, one strand shown
T3 sequence: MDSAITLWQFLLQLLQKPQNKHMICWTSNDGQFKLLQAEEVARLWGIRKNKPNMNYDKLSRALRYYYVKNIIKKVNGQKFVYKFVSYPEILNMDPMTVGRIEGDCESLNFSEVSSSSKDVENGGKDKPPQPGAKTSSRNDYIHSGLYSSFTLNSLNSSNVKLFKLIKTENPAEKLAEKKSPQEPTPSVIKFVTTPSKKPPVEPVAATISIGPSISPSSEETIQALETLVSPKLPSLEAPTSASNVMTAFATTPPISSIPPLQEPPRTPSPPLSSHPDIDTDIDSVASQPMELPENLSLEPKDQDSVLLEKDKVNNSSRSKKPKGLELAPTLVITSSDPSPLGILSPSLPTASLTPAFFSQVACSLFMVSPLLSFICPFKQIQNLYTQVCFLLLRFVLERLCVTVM
In short: as §1

ETV2 = target: T4, ETV2 (Homo sapiens, UniProt O00321 1-342); settings: protein: recombinant; tags: N-terminal GST; dsDNA, one strand shown
T4 sequence: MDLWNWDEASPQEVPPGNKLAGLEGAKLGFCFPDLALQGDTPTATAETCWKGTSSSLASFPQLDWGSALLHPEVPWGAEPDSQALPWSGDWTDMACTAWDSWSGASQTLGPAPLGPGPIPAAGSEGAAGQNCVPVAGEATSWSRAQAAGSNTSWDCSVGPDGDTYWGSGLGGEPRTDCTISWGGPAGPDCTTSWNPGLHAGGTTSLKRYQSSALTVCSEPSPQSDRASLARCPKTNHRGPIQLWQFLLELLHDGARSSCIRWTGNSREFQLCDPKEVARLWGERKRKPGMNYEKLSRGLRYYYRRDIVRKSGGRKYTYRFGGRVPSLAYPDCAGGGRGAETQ
In short: as §1

ELF3 = target: T5, ELF3 (Homo sapiens, UniProt P78545 1-371); settings: protein: recombinant; tags: N-terminal GST; dsDNA, one strand shown
T5 sequence: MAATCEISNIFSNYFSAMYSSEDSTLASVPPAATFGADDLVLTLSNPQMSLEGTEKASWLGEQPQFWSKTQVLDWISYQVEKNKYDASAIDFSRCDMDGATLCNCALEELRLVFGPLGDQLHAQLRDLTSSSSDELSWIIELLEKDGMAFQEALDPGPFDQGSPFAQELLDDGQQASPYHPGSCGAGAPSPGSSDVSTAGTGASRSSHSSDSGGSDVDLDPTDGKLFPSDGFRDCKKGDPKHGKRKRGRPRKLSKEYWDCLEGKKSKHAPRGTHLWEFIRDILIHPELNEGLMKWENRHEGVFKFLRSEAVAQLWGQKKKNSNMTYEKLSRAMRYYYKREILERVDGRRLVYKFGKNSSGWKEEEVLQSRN
In short: as §1

CRX = CRX (Homo sapiens, UniProt O43186 1-299); settings: protein: recombinant; tags: N-terminal GST; dsDNA, one strand shown
In short: as §1

ETV1 = ETV1 (Homo sapiens, UniProt P50549 1-477); settings: protein: recombinant; tags: N-terminal GST; dsDNA, one strand shown
In short: as §1

ERF = target: T6, ERF (Homo sapiens, UniProt P50548 1-548); settings: protein: recombinant; tags: N-terminal GST; dsDNA, one strand shown
T6 sequence: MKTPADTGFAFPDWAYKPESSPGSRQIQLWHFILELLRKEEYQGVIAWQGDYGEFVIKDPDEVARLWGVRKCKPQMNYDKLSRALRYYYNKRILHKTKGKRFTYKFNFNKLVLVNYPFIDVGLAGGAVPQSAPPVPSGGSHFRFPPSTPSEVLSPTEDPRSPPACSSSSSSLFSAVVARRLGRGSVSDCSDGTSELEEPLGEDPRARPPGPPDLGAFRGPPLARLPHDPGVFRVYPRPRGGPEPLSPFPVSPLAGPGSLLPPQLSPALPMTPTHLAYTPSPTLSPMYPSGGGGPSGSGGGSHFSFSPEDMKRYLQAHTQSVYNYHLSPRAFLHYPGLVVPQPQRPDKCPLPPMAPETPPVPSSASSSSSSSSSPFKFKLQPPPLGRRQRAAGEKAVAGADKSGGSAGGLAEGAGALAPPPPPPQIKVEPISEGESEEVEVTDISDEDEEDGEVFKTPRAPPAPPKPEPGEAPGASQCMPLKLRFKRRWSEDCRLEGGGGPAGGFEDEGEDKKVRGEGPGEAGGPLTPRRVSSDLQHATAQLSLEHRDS
In short: as §1

ETV3L = target: T7, ETV3L (Homo sapiens, UniProt Q6ZN32 1-361); settings: protein: recombinant; tags: N-terminal GST; dsDNA, one strand shown
T7 sequence: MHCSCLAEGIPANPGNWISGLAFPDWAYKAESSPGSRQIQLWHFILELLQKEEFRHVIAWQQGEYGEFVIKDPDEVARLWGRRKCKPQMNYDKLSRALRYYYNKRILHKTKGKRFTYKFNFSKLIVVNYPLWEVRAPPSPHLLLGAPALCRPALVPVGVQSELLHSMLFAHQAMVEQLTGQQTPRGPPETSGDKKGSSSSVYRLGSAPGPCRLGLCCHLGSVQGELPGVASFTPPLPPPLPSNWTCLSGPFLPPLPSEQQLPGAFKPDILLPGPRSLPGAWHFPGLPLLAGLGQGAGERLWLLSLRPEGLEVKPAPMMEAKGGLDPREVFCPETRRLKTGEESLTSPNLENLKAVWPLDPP
In short: as §1

ETS2 = target: T8, ETS2 (Homo sapiens, UniProt P15036 1-469); settings: protein: recombinant; tags: N-terminal GST; dsDNA, one strand shown
T8 sequence: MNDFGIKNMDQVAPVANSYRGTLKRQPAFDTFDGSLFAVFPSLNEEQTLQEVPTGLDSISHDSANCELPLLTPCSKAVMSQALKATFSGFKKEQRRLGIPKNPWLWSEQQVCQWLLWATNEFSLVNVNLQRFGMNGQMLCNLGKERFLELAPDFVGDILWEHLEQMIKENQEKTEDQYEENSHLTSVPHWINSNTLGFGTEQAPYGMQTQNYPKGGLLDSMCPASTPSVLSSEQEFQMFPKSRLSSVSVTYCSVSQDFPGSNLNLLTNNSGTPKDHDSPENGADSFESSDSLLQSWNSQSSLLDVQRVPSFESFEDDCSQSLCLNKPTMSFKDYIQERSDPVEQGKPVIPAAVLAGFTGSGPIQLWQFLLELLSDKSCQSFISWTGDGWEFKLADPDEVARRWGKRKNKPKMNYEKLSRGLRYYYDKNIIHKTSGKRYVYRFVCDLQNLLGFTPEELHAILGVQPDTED
In short: as §1

SPDEF = target: T9, SPDEF (Homo sapiens, UniProt O95238 1-335); settings: protein: recombinant; tags: N-terminal GST; dsDNA, one strand shown
T9 sequence: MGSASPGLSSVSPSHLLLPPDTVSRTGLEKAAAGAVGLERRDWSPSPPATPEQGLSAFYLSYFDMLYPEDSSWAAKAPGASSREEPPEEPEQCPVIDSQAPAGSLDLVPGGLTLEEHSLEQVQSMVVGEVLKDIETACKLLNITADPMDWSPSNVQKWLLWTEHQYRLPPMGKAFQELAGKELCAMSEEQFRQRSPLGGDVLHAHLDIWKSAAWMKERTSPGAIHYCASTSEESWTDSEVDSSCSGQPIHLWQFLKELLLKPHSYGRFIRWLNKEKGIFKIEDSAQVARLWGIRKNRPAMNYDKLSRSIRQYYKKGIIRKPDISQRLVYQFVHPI
In short: as §1

ETV7 = target: T10, ETV7 (Homo sapiens, UniProt Q9Y603 1-341); settings: protein: recombinant; tags: N-terminal GST; dsDNA, one strand shown
T10 sequence: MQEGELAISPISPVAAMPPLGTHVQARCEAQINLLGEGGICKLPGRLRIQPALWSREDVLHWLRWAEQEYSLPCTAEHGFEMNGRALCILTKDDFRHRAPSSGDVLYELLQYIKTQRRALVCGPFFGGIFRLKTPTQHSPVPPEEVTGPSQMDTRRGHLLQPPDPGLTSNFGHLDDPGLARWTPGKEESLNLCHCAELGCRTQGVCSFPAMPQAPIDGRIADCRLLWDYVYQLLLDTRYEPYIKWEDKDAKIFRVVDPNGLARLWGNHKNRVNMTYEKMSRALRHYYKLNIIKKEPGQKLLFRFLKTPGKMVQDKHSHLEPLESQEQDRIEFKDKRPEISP
In short: as §1

ELF5 = target: T11, ELF5 (Homo sapiens, UniProt Q9UKW6-2 1-255); settings: protein: recombinant; tags: N-terminal GST; dsDNA, one strand shown
T11 sequence: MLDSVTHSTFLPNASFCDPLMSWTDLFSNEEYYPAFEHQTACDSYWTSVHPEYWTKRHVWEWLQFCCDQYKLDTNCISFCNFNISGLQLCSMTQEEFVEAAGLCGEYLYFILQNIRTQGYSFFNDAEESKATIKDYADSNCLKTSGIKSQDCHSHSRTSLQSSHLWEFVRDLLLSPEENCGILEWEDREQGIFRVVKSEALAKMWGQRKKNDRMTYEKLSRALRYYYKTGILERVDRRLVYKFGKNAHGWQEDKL
In short: as §1

ETV3 = target: T12, ETV3 (Homo sapiens, UniProt P41162-2 1-143); settings: protein: recombinant; tags: N-terminal GST; dsDNA, one strand shown
T12 sequence: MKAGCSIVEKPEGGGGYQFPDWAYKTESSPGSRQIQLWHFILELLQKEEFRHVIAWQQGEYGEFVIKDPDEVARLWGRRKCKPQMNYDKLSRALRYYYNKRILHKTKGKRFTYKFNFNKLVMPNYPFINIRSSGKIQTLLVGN
In short: as §1

Chain of CRX (O43186 whole entry): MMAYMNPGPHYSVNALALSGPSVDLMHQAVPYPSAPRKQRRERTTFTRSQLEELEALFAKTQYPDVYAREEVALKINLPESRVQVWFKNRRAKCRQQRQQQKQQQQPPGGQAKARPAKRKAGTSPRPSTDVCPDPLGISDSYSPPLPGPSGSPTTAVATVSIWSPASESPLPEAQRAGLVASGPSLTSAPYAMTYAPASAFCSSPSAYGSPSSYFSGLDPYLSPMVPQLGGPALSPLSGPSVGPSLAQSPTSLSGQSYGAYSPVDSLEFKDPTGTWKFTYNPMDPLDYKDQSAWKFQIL
Chain of ETV5 (P41161 whole entry): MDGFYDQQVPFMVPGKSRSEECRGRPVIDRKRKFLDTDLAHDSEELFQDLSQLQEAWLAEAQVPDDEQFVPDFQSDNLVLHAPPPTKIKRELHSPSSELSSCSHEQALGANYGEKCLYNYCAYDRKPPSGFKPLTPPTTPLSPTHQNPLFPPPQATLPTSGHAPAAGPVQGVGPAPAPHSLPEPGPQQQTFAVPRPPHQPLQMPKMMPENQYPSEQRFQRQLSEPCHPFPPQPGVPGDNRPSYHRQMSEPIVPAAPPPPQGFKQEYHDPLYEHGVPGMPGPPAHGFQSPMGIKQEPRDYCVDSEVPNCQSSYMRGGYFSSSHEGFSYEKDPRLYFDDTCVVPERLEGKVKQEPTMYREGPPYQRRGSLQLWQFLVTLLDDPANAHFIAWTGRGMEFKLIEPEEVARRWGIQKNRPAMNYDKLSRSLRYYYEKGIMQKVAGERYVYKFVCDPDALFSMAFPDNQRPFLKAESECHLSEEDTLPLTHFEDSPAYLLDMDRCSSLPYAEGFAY
Chain of ELF4 (Q99607 whole entry): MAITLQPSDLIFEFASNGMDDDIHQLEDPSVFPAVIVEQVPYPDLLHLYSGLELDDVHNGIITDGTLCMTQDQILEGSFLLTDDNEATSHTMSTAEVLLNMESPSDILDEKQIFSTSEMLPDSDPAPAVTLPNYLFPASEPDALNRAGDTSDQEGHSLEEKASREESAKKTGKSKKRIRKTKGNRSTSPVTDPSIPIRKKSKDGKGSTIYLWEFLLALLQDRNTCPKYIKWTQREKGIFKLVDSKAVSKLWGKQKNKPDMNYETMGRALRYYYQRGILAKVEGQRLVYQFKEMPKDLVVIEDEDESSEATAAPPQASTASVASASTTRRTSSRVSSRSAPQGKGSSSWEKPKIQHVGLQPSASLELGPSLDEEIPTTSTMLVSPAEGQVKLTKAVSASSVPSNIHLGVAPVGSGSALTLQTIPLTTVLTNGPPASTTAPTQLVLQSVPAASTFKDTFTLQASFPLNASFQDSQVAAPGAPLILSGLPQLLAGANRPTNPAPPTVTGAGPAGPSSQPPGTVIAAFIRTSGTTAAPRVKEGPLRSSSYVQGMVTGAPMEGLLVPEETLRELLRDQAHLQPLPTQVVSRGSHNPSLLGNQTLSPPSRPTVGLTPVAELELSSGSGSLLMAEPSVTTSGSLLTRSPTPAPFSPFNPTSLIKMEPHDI
Chain of HSF1 (Q00613 whole entry): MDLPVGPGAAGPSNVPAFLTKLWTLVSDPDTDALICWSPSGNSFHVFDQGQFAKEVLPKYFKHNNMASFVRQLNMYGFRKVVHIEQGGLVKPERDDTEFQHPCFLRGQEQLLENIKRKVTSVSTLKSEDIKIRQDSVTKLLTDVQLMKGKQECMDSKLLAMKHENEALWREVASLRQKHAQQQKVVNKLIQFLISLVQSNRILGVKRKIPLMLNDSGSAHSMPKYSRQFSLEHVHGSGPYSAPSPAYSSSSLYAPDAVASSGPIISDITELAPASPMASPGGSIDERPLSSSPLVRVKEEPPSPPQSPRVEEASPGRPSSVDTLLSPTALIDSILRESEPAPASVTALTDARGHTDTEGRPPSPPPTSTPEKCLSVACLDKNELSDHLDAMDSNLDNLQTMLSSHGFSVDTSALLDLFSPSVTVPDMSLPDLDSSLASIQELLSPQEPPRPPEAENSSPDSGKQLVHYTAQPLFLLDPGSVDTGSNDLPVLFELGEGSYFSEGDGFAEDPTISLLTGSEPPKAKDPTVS
Chain of ETV1 (P50549 whole entry): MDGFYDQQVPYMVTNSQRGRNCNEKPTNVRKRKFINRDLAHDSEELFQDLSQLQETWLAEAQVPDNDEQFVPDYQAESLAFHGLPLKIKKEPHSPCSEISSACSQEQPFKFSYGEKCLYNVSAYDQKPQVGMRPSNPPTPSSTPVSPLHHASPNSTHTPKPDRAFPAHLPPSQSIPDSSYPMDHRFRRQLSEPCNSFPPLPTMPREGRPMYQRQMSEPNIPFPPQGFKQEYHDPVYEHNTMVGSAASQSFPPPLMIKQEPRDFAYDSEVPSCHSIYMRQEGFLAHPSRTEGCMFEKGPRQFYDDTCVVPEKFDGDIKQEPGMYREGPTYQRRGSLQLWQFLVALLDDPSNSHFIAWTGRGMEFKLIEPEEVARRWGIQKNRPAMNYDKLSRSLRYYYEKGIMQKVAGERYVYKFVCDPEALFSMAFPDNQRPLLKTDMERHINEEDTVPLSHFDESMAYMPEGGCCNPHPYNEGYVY

TCTATG
binding signal (FEV): 1.06 fold enrichment (6-mer frequency, TF over GST control)
binding signal (ETV5): 1.1 fold enrichment (6-mer frequency, TF over GST control)
binding signal (HSF1): 1.16 fold enrichment (6-mer frequency, TF over GST control)
binding signal (SPIC): 1.11 fold enrichment (6-mer frequency, TF over GST control)
binding signal (ELF4): 1.14 fold enrichment (6-mer frequency, TF over GST control)
binding signal (ELK4): 1.16 fold enrichment (6-mer frequency, TF over GST control)
binding signal (ETV2): 1.25 fold enrichment (6-mer frequency, TF over GST control)
binding signal (ELF3): 1.1 fold enrichment (6-mer frequency, TF over GST control)
binding signal (CRX): 1.11 fold enrichment (6-mer frequency, TF over GST control)
binding signal (ETV1): 1.1 fold enrichment (6-mer frequency, TF over GST control)
binding signal (ERF): 1.07 fold enrichment (6-mer frequency, TF over GST control)
binding signal (ETV3L): 1.08 fold enrichment (6-mer frequency, TF over GST control)
binding signal (ETS2): 1.08 fold enrichment (6-mer frequency, TF over GST control)
binding signal (SPDEF): 1.05 fold enrichment (6-mer frequency, TF over GST control)
binding signal (ETV7): 1.25 fold enrichment (6-mer frequency, TF over GST control)
binding signal (ELF5): 1.07 fold enrichment (6-mer frequency, TF over GST control)
binding signal (ETV3): 1.18 fold enrichment (6-mer frequency, TF over GST control)
